About 8,800 targets were measured; listed, in parts, are those with a hit and a random draw of the rest. About 0.5% of all pairs of compound and target were hits. Unmarked numbers belong to inactive results.
Assays:
Experiment in all cases: log2 fold change, soluble protein after heating vs DMSO (PISA); higher = thermal stabilisation; K562 lysate, 10 uM; active = over 0.2 and 3.5 SD of the protein, either way, in both replicates (recomputed)
ibrutinib = compound: C=CC(=O)N1CCC[C@@H](n2nc(-c3ccc(Oc4ccccc4)cc3)c3c(N)ncnc32)C1 [ibrutinib]
In short: (§1)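 To prepare the extract, K562 pellets were dounce-homogenised in PBS pH 7.4 with 1 mM MgCl2, giving crude material at 1 mg/mL protein. This was treated with 10 μM compound for 30 min, then heated in aliquots for 3 min over 48°C-58°C before pooling and addition of NP-40 to 0.5% at 4°C. Centrifugation at 21,000xg for 90 min left soluble protein in the supernatant, which TMTpro 16plex LC-MS/MS quantified with equalised channel sums. Results are log-two fold changes in thermal stability compared with solvent controls, from duplicates.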

[1] = compound: CC(=O)c1cnc2ccc(-c3cc(Cl)c(O)c(Cl)c3)nc2c1N[C@H]1CC[C@H](CN(C)C)CC1
In short: as §1

ralimetinib = compound: CC(C)(C)Cn1c(N)nc2ccc(-c3[nH]c(C(C)(C)C)nc3-c3ccc(F)cc3)nc21 [ralimetinib]
In short: as §1

[2] = compound: CC(C)(O)CC(=O)NCCn1ccc2ncnc(Nc3ccc(Oc4cccc(C(F)(F)F)c4)c(Cl)c3)c21
In short: as §1

[3] = compound: CC(C)C1=C2N=C(C=C(N2N=C1)NCC3=CC=CC=C3)NCCCCCCN
In short: as §1

[4] = compound: CC1=C(C(CC(=O)N1)C2=CC=C(C=C2)C(F)(F)F)C(=O)NC3=C(C=C4C(=C3)C=NN4)F
In short: as §1

[5] = compound: CC1=C(C2=C(C=C1)C(=O)C3=CC=CC=C3N2CCCN)C
In short: as §1

[6] = compound: CC1=C(C=C(C=C1)NC(=O)C2=CC(=CC=C2)C(C)(C)C#N)NC3=CC4=C(C=C3)N=CN(C4=O)C
In short: as §1

[7] = compound: CC1=C(C=C(C=C1)NC(=O)C2=CC(=CC=C2)N(C)C)NC(=O)C3=CC=C(C=C3)O
In short: as §1

[8] = compound: CC1=CC=C(C=C1)SC2=C3C=C(SC3=CN=C2)C(=O)N
In short: as §1

vemurafenib = compound: CCCS(=O)(=O)Nc1ccc(F)c(C(=O)c2c[nH]c3ncc(-c4ccc(Cl)cc4)cc23)c1F [vemurafenib]
In short: as §1

[9] = compound: CCCS(=O)(=O)Nc1ccc(F)c(C(=O)c2c[nH]c3ncc(Cl)cc23)c1F
In short: as §1

barasertib = compound: CCN(CCCOc1ccc2c(Nc3cc(CC(=O)Nc4cccc(F)c4)[nH]n3)ncnc2c1)CCOP(=O)(O)O [barasertib]
In short: as §1

[10] = compound: CC[C@@H]1C(=O)N(C)c2cnc(Nc3ccc(C(=O)NC4CCN(C)CC4)cc3OC)nc2N1C1CCCC1
In short: as §1

volasertib = compound: CC[C@@H]1C(=O)N(C)c2cnc(Nc3ccc(C(=O)N[C@H]4CC[C@H](N5CCN(CC6CC6)CC5)CC4)cc3OC)nc2N1C(C)C [volasertib]
In short: as §1

[11] = compound: CCn1c(C(=O)N(C2CC2)C2CC2)cc2c3c(ncn3C)c(Nc3cc(C)n(C)n3)nc21
In short: as §1

[12] = compound: CCn1cc(-c2ccnc3[nH]c(-c4cccc(CN(C)C)c4)cc23)c(-c2ccc(NC(=O)N(C)C)cc2)n1
In short: as §1

[13] = compound: CN1CCC(CNc2ccc3ncc(-c4cccc(OC(F)(F)F)c4)n3n2)CC1
In short: as §1

saracatinib = compound: CN1CCN(CCOc2cc(OC3CCOCC3)c3c(Nc4c(Cl)ccc5c4OCO5)ncnc3c2)CC1 [saracatinib]
In short: as §1

sotrastaurin = compound: CN1CCN(c2nc(C3=C(c4c[nH]c5ccccc45)C(=O)NC3=O)c3ccccc3n2)CC1 [sotrastaurin]
In short: as §1

MTHFD1, A0A384N5Y3, sequence (A0A384N5Y3 whole entry, looked up): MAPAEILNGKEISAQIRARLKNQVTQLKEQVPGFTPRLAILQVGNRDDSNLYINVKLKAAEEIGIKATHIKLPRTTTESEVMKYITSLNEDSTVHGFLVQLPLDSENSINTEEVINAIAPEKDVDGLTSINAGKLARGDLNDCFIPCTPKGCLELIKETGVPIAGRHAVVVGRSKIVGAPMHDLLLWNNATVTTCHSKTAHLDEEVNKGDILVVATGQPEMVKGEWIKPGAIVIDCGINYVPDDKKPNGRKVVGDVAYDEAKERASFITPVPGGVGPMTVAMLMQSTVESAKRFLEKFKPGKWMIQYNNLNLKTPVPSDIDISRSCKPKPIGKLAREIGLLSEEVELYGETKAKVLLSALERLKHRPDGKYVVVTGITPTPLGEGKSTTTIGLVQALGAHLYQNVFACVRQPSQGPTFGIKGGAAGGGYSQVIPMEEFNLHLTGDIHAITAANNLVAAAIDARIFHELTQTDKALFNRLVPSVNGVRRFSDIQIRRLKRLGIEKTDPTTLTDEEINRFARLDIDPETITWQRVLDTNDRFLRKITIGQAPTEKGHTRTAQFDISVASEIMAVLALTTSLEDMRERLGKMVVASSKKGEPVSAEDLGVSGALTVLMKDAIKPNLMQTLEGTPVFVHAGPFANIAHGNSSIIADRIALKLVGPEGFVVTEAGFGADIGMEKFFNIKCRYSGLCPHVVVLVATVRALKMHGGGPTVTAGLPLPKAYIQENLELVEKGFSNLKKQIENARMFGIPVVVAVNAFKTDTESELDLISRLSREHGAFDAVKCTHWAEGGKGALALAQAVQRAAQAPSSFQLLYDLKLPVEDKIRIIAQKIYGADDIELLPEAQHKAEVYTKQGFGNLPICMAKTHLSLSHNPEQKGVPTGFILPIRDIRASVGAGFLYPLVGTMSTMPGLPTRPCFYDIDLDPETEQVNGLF
UniProt Q92621, sequence (Q92621 whole entry, looked up): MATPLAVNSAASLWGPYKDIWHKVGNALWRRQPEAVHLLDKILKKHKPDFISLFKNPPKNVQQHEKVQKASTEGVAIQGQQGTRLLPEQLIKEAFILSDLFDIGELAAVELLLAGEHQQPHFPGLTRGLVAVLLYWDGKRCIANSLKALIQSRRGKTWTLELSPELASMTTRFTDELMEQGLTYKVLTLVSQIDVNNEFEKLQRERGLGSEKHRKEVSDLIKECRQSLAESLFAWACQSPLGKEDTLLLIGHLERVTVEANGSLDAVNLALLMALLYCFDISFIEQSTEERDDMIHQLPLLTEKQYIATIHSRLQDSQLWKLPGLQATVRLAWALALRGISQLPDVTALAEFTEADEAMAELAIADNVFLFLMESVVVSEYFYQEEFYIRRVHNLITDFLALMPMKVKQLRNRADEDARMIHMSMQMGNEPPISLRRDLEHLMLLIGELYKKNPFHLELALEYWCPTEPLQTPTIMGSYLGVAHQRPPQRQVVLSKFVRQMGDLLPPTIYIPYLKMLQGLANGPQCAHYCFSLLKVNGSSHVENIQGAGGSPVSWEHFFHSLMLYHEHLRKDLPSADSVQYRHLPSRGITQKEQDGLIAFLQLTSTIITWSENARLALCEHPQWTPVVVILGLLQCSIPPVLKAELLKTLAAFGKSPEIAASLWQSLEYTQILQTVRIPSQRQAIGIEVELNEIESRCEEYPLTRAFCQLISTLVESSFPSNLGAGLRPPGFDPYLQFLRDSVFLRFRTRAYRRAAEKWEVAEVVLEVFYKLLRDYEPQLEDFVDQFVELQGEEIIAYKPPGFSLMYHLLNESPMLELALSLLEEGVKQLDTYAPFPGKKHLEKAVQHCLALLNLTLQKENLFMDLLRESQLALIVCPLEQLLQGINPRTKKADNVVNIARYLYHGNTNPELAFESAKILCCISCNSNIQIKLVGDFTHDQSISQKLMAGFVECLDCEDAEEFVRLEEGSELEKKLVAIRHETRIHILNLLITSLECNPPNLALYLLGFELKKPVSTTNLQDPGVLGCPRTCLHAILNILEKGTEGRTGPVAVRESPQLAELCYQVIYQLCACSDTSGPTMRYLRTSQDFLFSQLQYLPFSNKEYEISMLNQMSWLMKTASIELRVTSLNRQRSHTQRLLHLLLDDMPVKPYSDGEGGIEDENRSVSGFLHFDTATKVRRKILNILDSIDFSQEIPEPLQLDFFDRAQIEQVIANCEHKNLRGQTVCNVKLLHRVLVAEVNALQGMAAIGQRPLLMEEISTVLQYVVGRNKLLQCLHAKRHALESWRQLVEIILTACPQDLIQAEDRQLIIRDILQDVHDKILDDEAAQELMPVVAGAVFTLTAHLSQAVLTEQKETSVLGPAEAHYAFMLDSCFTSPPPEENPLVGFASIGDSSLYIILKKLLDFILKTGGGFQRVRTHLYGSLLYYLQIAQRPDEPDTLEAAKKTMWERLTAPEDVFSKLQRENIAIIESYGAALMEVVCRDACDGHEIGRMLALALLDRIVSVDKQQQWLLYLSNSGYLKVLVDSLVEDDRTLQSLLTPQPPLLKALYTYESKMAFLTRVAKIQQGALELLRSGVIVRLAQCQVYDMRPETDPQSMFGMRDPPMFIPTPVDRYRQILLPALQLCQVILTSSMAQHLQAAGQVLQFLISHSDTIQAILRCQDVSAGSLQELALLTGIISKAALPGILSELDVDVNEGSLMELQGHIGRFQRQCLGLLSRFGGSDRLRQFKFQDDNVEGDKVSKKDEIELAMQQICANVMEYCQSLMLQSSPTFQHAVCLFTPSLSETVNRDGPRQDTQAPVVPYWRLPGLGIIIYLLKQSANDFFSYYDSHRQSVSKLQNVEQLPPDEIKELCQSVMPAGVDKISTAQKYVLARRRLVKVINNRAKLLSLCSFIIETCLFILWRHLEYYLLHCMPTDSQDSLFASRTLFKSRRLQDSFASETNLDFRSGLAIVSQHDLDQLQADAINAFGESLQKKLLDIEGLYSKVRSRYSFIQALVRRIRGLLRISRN
UniProt Q96KB5, sequence (Q96KB5 whole entry, looked up): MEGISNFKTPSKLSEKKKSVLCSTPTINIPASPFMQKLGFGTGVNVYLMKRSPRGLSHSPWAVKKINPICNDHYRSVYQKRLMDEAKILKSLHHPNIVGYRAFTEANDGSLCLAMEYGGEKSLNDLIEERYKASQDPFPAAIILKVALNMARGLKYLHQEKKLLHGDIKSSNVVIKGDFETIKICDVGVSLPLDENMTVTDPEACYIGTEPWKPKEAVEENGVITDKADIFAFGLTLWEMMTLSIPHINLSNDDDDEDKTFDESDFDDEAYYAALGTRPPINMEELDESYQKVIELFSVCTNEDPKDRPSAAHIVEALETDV
UniProt Q9BRA0, sequence (Q9BRA0 whole entry, looked up): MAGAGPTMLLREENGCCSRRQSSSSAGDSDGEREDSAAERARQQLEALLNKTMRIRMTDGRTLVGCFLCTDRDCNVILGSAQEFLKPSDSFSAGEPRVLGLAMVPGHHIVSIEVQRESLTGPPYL
UniProt Q6N063, sequence (Q6N063 whole entry, looked up): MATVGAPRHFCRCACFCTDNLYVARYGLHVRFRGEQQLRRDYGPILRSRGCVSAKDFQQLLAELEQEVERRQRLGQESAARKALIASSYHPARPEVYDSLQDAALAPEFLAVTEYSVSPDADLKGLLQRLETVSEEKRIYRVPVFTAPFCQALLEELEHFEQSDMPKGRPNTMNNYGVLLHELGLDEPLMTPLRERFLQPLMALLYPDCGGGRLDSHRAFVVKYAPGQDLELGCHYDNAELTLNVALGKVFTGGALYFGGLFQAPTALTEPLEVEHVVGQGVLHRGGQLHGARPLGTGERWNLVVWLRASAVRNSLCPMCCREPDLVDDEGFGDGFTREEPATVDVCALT
UniProt Q9NTK5, sequence (Q9NTK5 whole entry, looked up): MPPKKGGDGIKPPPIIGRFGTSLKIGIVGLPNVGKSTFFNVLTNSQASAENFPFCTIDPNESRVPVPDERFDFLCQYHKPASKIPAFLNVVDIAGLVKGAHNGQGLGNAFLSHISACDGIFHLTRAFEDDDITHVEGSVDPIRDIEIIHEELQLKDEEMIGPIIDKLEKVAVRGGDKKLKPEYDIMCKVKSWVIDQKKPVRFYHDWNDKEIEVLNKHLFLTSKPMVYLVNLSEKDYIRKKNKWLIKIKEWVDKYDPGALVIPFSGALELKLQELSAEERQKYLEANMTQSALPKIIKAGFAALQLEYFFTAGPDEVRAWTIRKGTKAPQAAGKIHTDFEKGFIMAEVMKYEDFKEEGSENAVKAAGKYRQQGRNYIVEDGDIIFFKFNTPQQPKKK
UniProt Q99836, sequence (Q99836 whole entry, looked up): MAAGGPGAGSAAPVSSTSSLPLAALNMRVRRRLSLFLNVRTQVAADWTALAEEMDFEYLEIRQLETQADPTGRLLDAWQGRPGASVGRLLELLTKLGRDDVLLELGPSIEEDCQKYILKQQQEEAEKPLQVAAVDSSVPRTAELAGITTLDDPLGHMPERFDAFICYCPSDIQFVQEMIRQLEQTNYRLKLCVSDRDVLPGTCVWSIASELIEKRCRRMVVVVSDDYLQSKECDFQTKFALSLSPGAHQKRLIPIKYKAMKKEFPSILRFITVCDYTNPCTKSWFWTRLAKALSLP
UniProt Q96DH6, sequence (Q96DH6 whole entry, looked up): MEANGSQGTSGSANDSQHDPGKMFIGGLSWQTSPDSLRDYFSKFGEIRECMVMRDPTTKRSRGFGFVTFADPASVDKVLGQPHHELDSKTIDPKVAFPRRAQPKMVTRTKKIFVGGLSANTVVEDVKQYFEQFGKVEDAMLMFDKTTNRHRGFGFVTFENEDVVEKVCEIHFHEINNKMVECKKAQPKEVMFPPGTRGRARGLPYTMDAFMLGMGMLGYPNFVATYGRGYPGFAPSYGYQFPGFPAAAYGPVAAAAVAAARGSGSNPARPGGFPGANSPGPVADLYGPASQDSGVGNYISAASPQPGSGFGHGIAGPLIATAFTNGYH

Row | Target | log2 fold change (ibrutinib) | log2 fold change [1] | log2 fold change (ralimetinib) | log2 fold change [2] | log2 fold change [3] | log2 fold change [4] | log2 fold change [5] | log2 fold change [6] | log2 fold change [7] | log2 fold change [8] | log2 fold change (vemurafenib) | log2 fold change [9] | log2 fold change (barasertib) | log2 fold change [10] | log2 fold change (volasertib) | log2 fold change [11] | log2 fold change [12] | log2 fold change [13] | log2 fold change (saracatinib) | log2 fold change (sotrastaurin)
1 | NOC2L (UniProt Q9Y3T9) | -0.047 | 0.015 | 0.047 | -0.005 | 0.026 | 0.014 | -0.074 | -0.02 | 0.021 | 0.014 | 0.04 | 0.021 | 0.028 | -0.029 | -0.035 | 0.006 | -0.079 | -0.016 | -0.078 | 0.05
2 | MYD88 isoform 6 (UniProt Q99836) | 0.044 | 0.003 | 0.022 | 0.005 | 0.024 | 0.002 | -0.028 | -0.009 | -0.024 | -0.029 | -0.031 | 0.01 | -0.002 | -0.042 | -0.075 | 0.022 | -0.009 | -0.013 | 0.009 | 0.05
3 | NUP98 (UniProt P52948) | -0.01 | 0.047 | 0.047 | 0.022 | -0.037 | 0.034 | 0.029 | -0.022 | 0.008 | -0.017 | 0.001 | 0.035 | 0.02 | -0.005 | -0.071 | 0.031 | -0.062 | 0.019 | 0.073 | -0.005
4 | MTHFD1, A0A384N5Y3 | -0.014 | -0.001 | 0.028 | 0.028 | 0.03 | -0.033 | -0.032 | 0.003 | 0.047 | 0.014 | 0.058 | 0.011 | 0.017 | -0.06 | -0.112 | 0.059 | 0.008 | -0.053 | -0.012 | 0.039
5 | MRPL53 (UniProt Q96EL3) | 0.041 | -0.018 | 0.062 | -0.047 | 0.016 | -0.047 | 0.011 | 0.042 | 0.044 | 0.011 | -0.006 | -0.01 | 0.032 | 0.069 | 0.057 | -0.017 | 0.013 | -0.019 | -0.003 | -0.021
6 | NAA38 isoform 2 (UniProt Q9BRA0) | 0.015 | -0.012 | -0.02 | -0.015 | -0.014 | 0.052 | -0.017 | -0.028 | 0.022 | -0.029 | 0.049 | 0.014 | 0.09 | -0.012 | 0.025 | 0.04 | -0.461 (active) | 0.201 | 0.042 | -0.079
7 | MSI2 (UniProt Q96DH6) | 0.044 | -0.024 | 0.032 | -0.039 | 0.015 | -0.029 | 0.009 | -0.315 (active) | 0.03 | 0.054 | 0.039 | -0.007 | 0.009 | 0.016 | -0.023 | 0.13 | -0.014 | 0.002 | -0.015 | -0.002
8 | OGFOD2 (UniProt Q6N063) | 0.002 | 0.023 | -0.012 | -0.018 | -0.125 | -0.023 | 0.025 | -0.04 | -0.029 | -0.023 | 0.024 | 0.173 | 0.005 | -0.147 | -0.062 | -0.023 | -0.042 | 0.071 | -0.047 | 0.039
9 | OSBPL3 isoform 2 (UniProt Q9H4L5) | 0.031 | -0.007 | 0.019 | 0.004 | -0.033 | 0.018 | 0.02 | 0.015 | 0.057 | -0.016 | 0.018 | 0.01 | 0.005 | -0.053 | -0.139 | 0.025 | -0.013 | -0.068 | 0.04 | 0.018
10 | MYO1C (UniProt O00159) | 0.037 | 0.031 | 0.075 | -0.032 | -0.009 | -0.03 | 0.017 | -0.292 (active) | 0.021 | 0.06 | -0.016 | 0.039 | -0.012 | -0.042 | -0.046 | 0.101 | -0.025 | -0.018 | -0.019 | 0.028
11 | MYO1D (UniProt O94832) | -0.016 | -0.012 | 0.04 | 0.003 | 0.018 | -0.021 | -0.009 | -0.014 | 0.01 | 0.031 | 0.073 | 0.018 | 0.05 | 0.006 | -0.003 | -0.002 | -0.05 | -0.035 | -0.001 | 0.041
12 | N4BP2 (UniProt Q86UW6) | 0.094 | -0.041 | 0.038 | -0.053 | 0.047 | 0.03 | -0.011 | -0.005 | -0.034 | -0.027 | -0.001 | 0.052 | -0.018 | 0.029 | -0.014 | 0 | -0.336 (active) | 0.029 | 0.018 | 0.05
13 | PBK (UniProt Q96KB5) | 0.006 | -0.007 | 0.005 | -0.005 | 0.029 | -0.008 | 0.015 | 0.006 | -0.013 | 0.019 | -0.006 | 0.002 | -0.009 | -0.069 | -0.033 | 0.039 | 0.043 | -0.017 | -0.018 | -0.015
14 | MTA1 (UniProt Q13330) | -0.018 | -0.025 | 0.001 | 0.006 | -0.007 | -0.004 | 0 | -0.008 | 0.034 | -0.018 | -0.022 | 0.011 | 0.008 | -0.005 | -0.007 | -0.003 | 0.013 | -0.061 | 0.018 | 0.036
15 | OLA1 (UniProt Q9NTK5) | 0.009 | -0.002 | 0.015 | 0.03 | 0.02 | -0.023 | 0.023 | -0.004 | 0.029 | 0.014 | 0.025 | 0.001 | 0.012 | -0.047 | -0.029 | 0.04 | -0.135 | 0.035 | -0.003 | 0.026
16 | NUP205 (UniProt Q92621) | 0.015 | 0.026 | 0.026 | -0.006 | -0.036 | 0.003 | 0.022 | 0.026 | 0.017 | 0.008 | 0.007 | 0.017 | 0.038 | -0.047 | -0.074 | 0.027 | -0.075 | -0.064 | 0.043 | 0.022

Reference: the supplement of paper PMC10849652
